Screening results (PubChem)
MEKK2 WT-MEK5: raises or lowers MEK5 binding to wildtype human MEKK2 PB1 domain; Q9Y2U5; bead flow cytometry, Alexa488-MEK5 binding to MEKK2 WT; actives lie on both sides; binding response (% of control), % at 10 µM; 290,000 tested, 1.1% active; AID 1531; in the data active means binding response below about 67% or above about 130%
CHT block: human CHT choline transport inhibition. 310,000 tested, 0.86% active. B-score at 10 µM. CHT-expressing cells, membrane potential dye, choline response; hits give low values. Q9GZV3;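 active means B-score over 3 SD under the library average, and starting fluorescence ratio not unusually high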;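 further: choline stimulus applied at its EC90 after an EC20 pre-addition; B-score computed on integrated fluorescence ratio after choline addition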
SUMO Mot1 rescue: inhibitors of SUMOylation pathway: yeast Mot1-301 growth rescue; S. cerevisiae Mot1-301 growth rescue, ATP luminescence, 38.5C; percent above DMSO median, 100 means doubled; growth rescue, % at 18.8 µM; 320,000 tested, 1% active; AID 2716;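 active means every valid replicate shows activation above 250% relative to neutral control wells; inactive means the rest, any valid replicate at or below 250%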;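 further: OY570 slx delta 5 strain wells were the positive control but not used for scaling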
CHT PAM: allosteric activators of human choline transporter CHT | Q9GZV3 | CHT-expressing cells, membrane potential dye, choline EC20; hits give high values; LV-AA mutant CHT in HEK293 cells | B-score at 10 µM | 310,000 tested, 0.49% active | AID 488977;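 active means initial fluorescence not abnormally high and integrated response B-score, plate-corrected, over 3 SD above library mean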
MEKK2 mut-MEK5: signal of MEK5 binding to mutant human MEKK2 PB1 domain | bead flow cytometry, Alexa488-MEK5 binding to MEKK2 mutant | percent response, % at 10 µM | 290,000 tested, 0.35% active; in the data active means percent response above about 24%, passing the limit was not always enough
MEKK3 PB1 HTS: raises or lowers MEK5 binding to the human MEKK3 PB1 domain. Q99759. bead-based flow cytometry, Alexa488-MEK5 binding to MEKK3; actives lie on both sides; 0 = blocked by unlabeled MEK5, 100 = vehicle. 290,000 tested, 1.4% active. binding response (% of control), % at 10 µM;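 active means binding response more than 3 SD above or below the average of its plate-row segment, actives on both sides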;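 further: Alexa488 bead fluorescence after subtracting the streptavidin-only scavenger bead signal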
Target sequence (Q99759 whole entry, looked up, the tested form may be a part): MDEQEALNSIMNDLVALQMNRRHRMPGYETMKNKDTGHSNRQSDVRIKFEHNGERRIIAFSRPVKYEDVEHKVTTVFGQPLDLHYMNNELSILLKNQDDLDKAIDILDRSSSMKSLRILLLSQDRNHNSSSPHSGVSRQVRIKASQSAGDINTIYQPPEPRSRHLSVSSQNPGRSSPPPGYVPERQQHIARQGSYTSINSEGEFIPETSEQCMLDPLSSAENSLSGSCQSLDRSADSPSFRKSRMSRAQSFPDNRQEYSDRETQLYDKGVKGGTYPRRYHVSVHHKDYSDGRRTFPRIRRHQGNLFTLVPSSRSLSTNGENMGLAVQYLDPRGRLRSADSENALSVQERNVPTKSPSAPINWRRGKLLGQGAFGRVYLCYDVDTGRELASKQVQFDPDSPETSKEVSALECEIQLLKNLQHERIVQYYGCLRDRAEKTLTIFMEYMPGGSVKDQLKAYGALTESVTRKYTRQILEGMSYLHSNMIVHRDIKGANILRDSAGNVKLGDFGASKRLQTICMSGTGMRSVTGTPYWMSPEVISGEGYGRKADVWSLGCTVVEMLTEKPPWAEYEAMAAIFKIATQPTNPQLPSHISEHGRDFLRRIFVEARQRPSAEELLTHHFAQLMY
CHT activ conf: confirmation of human choline transporter (CHT) activators | activation, % at 10 µM | shares compounds with CHT PAM | CHT-expressing cells, membrane potential dye fluorescence (FDSS); % of choline EC20–EC90 response window; HEK293 expressing CHT LV-AA mutant; choline added at its EC20 | AID 504833 | 2,500 tested, 91% active;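 active means primary screen active, with duplicate mean activation above negative control mean plus 3 SD, cut at about 11% in these data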
HEK293 MP dye: CHT activator counter-screen hit in parental HEK293 cells; membrane potential dye fluorescence (FDSS); measured after EC20 choline addition; shares compounds with CHT PAM; ratio readout change at 10 µM, hits read low; 2,500 tested, 62% active;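 active means duplicate-averaged ratio beyond 3 SD from buffer wells, up or down, though filed actives are nearly all decreases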
An asterisk follows results filed as active; i = inactive; . = not tested or not shown; ! = not confirmed by another sample. Sampled rows, rich in hits. Any-hit rate of the full collection: about 4.1%.

SMILES | MEKK2 WT-MEK5 | CHT block | SUMO Mot1 rescue | CHT PAM | MEKK2 mut-MEK5 | MEKK3 PB1 HTS | CHT activ conf | HEK293 MP dye
CCCN1CCc2nc(SCC(=O)Nc3ccc(C)c(Cl)c3)[nH]c(=O)c2C1 | 100 | i | 2 | i | 1 | 103 | . | .
O=C1N(Cc2cccc(Cl)c2)C[C@@H]2C[C@@H](c3cccn3-c3ccccn3)N3CCC[C@@]123 | 88 | i | 1 | 7.1* | -14 | 96 | 53* | i
Cc1ccccc1NC(=O)c1c(C)cc(=O)oc1C | 88 | i | -1 | i | -19 | 91 | . | .
Cn1c(=O)c(=O)n(C)c2cc(S(=O)(=O)N3CCN(C4CCCCC4)CC3)ccc21 | 97 | i | 316 | 13* | 4 | 97 | 106* | -50*
CCCCn1nc(C(=O)N(C)C2CCCCC2)c2ccccc2c1=O | . | . | 8 | . | . | . | . | .
Clc1ccc(COn2c(-c3ccccc3)nc3ccccc32)cc1 | 103 | i | 211 | 6.5* | -3 | 103 | 26* | i
COc1cc(OC)c2ccc(=O)oc2c1C(CC(=O)N1CCN(c2ccccc2)CC1)c1ccc2c(c1)OCO2 (configuration not stated) | 97 | i | -5 | i | -1 | 105 | 33* | i
CCCN(CCC)C1=CC(=[N+]2CCCC2)CC(C)(C)C1 | 102 | i | 12 | 12* | -1 | 103 | 35* | i
CCCCN=C1CC(C)(C)CC(=O)/C1=C(/O)CCCN1C(=O)c2ccccc2C1=O | 97 | i | -16 | i | -6 | 98 | . | .
O=C(NCc1ccccn1)c1ccc(OC2CCN(Cc3ccc(Cl)s3)CC2)cc1 | 108 | i | -7 | i | 0 | 103 | . | .
CC(C)(C)NC(=O)CSc1nc2cc(S(=O)(=O)N3CCCCC3)ccc2o1 | . | . | -11 | . | . | . | . | .
Cc1c(CCOC(=O)c2cccc([N+](=O)[O-])c2)sc[n+]1CC(=O)c1ccccc1 | 113 | i | -9 | i | -2 | 118 | . | .
O=C(NCCC1CCCCN1S(=O)(=O)c1cccs1)C(=O)NCc1ccccc1 (configuration not stated) | . | i | -4 | i | . | . | . | .
CCn1cc(/C=C(\NC(=O)c2ccccc2OC)C(=O)NCCCn2ccnc2)c2ccccc21 | 111 | i | -13 | i | 9 | 103 | . | .
Cc1c(CCOC(=O)c2ccc([N+](=O)[O-])cc2)sc[n+]1CC(=O)c1ccccc1 | 110 | i | -14 | 7.1* | 1 | 104 | 58* | -52*
Cc1cccn2c(CNC3CCCc4ccccc43)c(C(=O)N3CCOCC3)nc12 (configuration not stated) | 93 | i | . | i | -8 | 93 | . | .
O=C(Cc1c[nH]c2ccccc12)NCC(=O)Nc1ccc(F)c(F)c1F | . | . | -2 | . | . | . | . | .
COc1ccc(-n2c(C)cc(C(=O)COC(=O)Cc3n[nH]c(=O)c4ccccc34)c2C)cc1 | 90 | i | -29 | i | -4 | 88 | . | .
CCOc1ccc(N(CC(=O)Nc2ccc(C)c(Cl)c2)S(C)(=O)=O)cc1 | 110 | i | 0 | i | 6 | 105 | . | .
COc1ccc(C(C)n2c(C)c3c(C)nnc(C)c3c2C)cc1 (configuration not stated) | 101 | i | 6 | 6.6* | -3 | 94 | 56* | -45*
CCOC(=O)N1CCN(C(=O)CSc2ccc3nnc(-c4ccccn4)n3n2)CC1 | 97 | i | 13 | i | -2 | 96 | . | .
CN(C)C1=NC[C@H](Cc2ccccc2)N1CCC1CCCC1 | . | i | 0 | i | . | . | 27* | i
CN1C(=O)C(O)(C2COC(C)(C)CC2=O)c2cc(Br)ccc21 (configuration not stated) | 108 | i | 12 | 6.8* | 13 | 107 | 8 | i
COc1ccc(Nc2ccnc3ccccc23)cc1 | 119 | i | 21 | 6.6* | 16 | 113 | 28* | -55*
CC(=O)N1c2ccccc2C(=O)C1N(C)c1ccc(C)cc1 (configuration not stated) | 110 | i | 0 | i | 4 | 103 | . | .
SMILES | MEKK2 WT-MEK5 | CHT block | SUMO Mot1 rescue | CHT PAM | MEKK2 mut-MEK5 | MEKK3 PB1 HTS | CHT activ conf | HEK293 MP dye
Cc1ccc(S(=O)(=O)/N=C2/NC(=O)/C(=C\c3ccccc3)S2)cc1 | . | . | 8 | . | . | . | . | .
COc1ccccc1CNC(=O)[C@@H]1CCCN1S(=O)(=O)c1ccccc1F | 101 | i | -16 | i | -2 | 101 | . | .
CCN(CC)c1ncnc2sc(C(=O)N3CCN(c4ccc(OC)cc4)CC3)c(C)c12 | 98 | i | -6 | i | 15 | 97 | . | .
COc1ccc(/C=C2/Sc3ccc(C(=O)NCCCN4CCOCC4)cc3NC2=O)cc1OC | 118 | i | -15 | i | 8 | 100 | . | .
CCN1CCN(c2ncnc3c2cnn3-c2ccccc2)CC1 | 113 | i | -3 | i | 13 | 109 | . | .
CC(C)Sc1nc(N)c2c3c(sc2n1)CN(C)CC3 | . | i | -5 | i | . | . | 31* | -44*
CN(Cc1ccccc1C#N)S(=O)(=O)c1cccs1 | 110 | i | -11 | i | 0 | 104 | . | .
CN(C)CCCNC(=O)C1(O)c2cc(Br)ccc2NC(=O)N1c1c(F)cccc1F (configuration not stated) | 106 | i | -6 | i | 3 | 102 | . | .
COc1ccc(OCCCC(=O)N(C)CC(=O)Nc2ccccc2Cl)cc1 | 114 | i | 1 | i | 11 | 106 | . | .
Cc1ccc(NC(=O)CN(C)C(=O)c2cc(C)on2)cc1 | . | . | -12 | . | . | . | . | .
c1ccc2c(N3CCOCC3)nc(-c3ccncc3)nc2c1 | 101 | i | 1 | 7.1* | 0 | 95 | 83* | -57*
Cc1cc(C)nc(NC(=O)C(c2ccccc2)c2ccccc2)c1 | 108 | i | 23 | 6.9* | 2 | 104 | 40* | -35*
c1cnc2c(c1)ccc1cccnc12 | 105 | i | 14 | 6.6* | 3 | 107 | 62* | -105*
